Results published in PubChem BioAssay (Tox21).
Results filed as inconclusive are left out. The source made the active and inactive calls. Calls come from the whole dose curve; as a rule, active = well fitted activation curve with a large enough effect; inconclusive = small, poorly fitted or top-dose-only effect; inactive = flat fitted curve, though single readings scatter.

assay: qHTS assay to identify small molecule phospholipidosis (PLD) inducers (AID 1259344); conditions: HepG2 phospholipidosis, LipidTOX Red imaging, 24 h; series mostly up to 38.3 µM; PLD induction: at the top concentration
Procedure, shortened: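 After 4 h attachment on collagen I, HepG2 cells were dosed with compound alongside LipidTOX Red, kept 24 h at 37 C, fixed, and imaged for lamellar phospholipid pits.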
% is set by controls: 0 for no effect and ±100 for the full control effect.

SMILES | PLD induction | Potency
CC1=C(/C=C/C(C)=C/C=C/C(C)=C/C=C/C=C(C)/C=C/C=C(C)/C=C/C2=C(C)CCCC2(C)C)C(C)(C)CCC1 | 0.0985% (inactive) | 
N[C@H](CO)C(=O)O | 2.42% (inactive) | 
CSCC[C@H](NC(=O)[C@H](Cc1ccc(OS(=O)(=O)O)cc1)NC(=O)[C@@H](N)CC(=O)O)C(=O)NCC(=O)N[C@@H](Cc1c[nH]c2ccccc12)C(=O)N[C@@H](CCSC)C(=O)N[C@@H](CC(=O)O)C(=O)N[C@@H](Cc1ccccc1)C(N)=O |  | inactive
CC(C)=CCC/C(C)=C/CC/C(C)=C/CC/C(C)=C/CC1=C(C)C(=O)c2ccccc2C1=O |  | inactive
CC(=O)N[C@@H](C=O)[C@H](O)[C@H](O)[C@@H](O)CO |  | inactive
CC1(C)C[C@@H]1C(=O)N/C(=C\CCCCSC[C@H](N)C(=O)O)C(=O)O |  | inactive
OCC1(CO)COC(C(Cl)(Cl)Cl)OC1 | -0.312% (inactive) | 
O=C(O)c1ccccn1 | 2.09% (inactive) | 
CCN(CC)CC#CCOC(=O)C(O)(c1ccccc1)C1CCCCC1 (stereo unspecified) | 11.8% (inactive) | 
CCC[C@@H]1C[C@@H](C(=O)N[C@@H]([C@H]2O[C@H](SC)[C@H](OP(=O)(O)O)[C@@H](O)[C@H]2O)[C@H](C)Cl)N(C)C1 |  | inactive
CCCCCCCCCC(=O)NO |  | inactive
NCC1CCC(C(=O)O)CC1 (stereo unspecified) | 2.82% [at 15.5 µM] (inactive) | 
CN1C(=O)C[C@@H](C(=O)N[C@@H](Cc2cnc[nH]2)C(=O)N2CCC[C@H]2C(N)=O)NC1=O | 0.738% (inactive) | 
CCOc1ccc(NC(=S)Nc2ccc(OCC)cc2)cc1 | 0.321% (inactive) | 
NC(=S)NS(=O)(=O)c1ccc(N)cc1 | -0.138% (inactive) | 
CCOc1cc(CC(=O)N[C@@H](CC(C)C)c2ccccc2N2CCCCC2)ccc1C(=O)O | 4.37% [at 15.5 µM] (inactive) | 
